Results on 39 molecules are retold here after PubChem BioAssay (NCI).

“And” between values parts separate entries of the source, which are not always exact repeats. Identical values can stand only once. This is part of a sample that, as a whole, favours compounds with a hit. Of some 83,000 tested, about 20% had one in any assay.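 Interpretation: 100, growth as untreated; towards 0, rising growth inhibition; 0, no net growth; 0 to -100, cell death. Compounds scoring below 10 were considered active.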 Values without a mark were called inactive. The source made the active and inactive calls.

The test concerns MDA-MB-468 breast. Briefly: NCI-60 one-dose screen, 48 h (100 = growth as untreated, 0 = no growth, -100 = all killed). To be noted: 10 µM unless noted.
In the case of `C=CC12CCN(CC1)C(C(O)c1ccnc3ccc(OC)cc13)C2` (centres undefined), the growth is 11.6%.

On to `CC(=O)N(C)C1=Nc2ccc(Cl)cc2C(c2ccccc2)=[N+]([O-])C1`, for which the growth is 111%.

For `CO[C@H]1[C@H](O[C@@H]2C[C@@H]3C/C=C/C(=O)O[C@@H](CO)C[C@H](O)[C@@H]4C[C@H](C)[C@H](C/C=C\C=C\[C@H](C)C[C@H](C2)O3)O4)O[C@@H](C)[C@H](O)[C@H]1O`, the growth was -4.8% (active).

Take `O=C1C=C(N2CC2)c2ccccc2C1=O`: the growth is 24.6%.

Turning to `CC(/C=N/N=C(N)N)=N/N=C(N)N`, the growth is 93.9%.

For the molecule `CC1=C(CN)C2=C(C)C3(CC3)[C@@](C)(O)C(=O)C2=C1`, the growth was 73.2%.

On to `ClCCN(CCCl)c1ccc(/C=N/Nc2ncnc3nc[nH]c23)cc1`, for which the growth was 49.8%.

For the molecule `COC(=O)[C@@H](C)C[C@H](Cc1ccccc1)NC(=O)c1nc([C@@H](C[C@H](C(C)C)N(C)C(=O)[C@@H](NC(=O)[C@H]2CCCCN2C)C(C)C)OC(C)=O)sc1C(C)C`, the growth is 20.7%.

Consider `CCOCC1(CCc2ccccc2)C(=O)NC(=S)NC1=O`, for which the growth is 119%.

As for `CC1=C[C@H]2O[C@@H]3C[C@H]4OC(=O)/C=C\C=C\[C@H]([C@@H](C)O)OCC[C@@H](C)[C@H](O)C(=O)OC[C@@]2(CC1)[C@]4(C)[C@]31CO1`, the growth was -66.7% (active).

On to `NC1CN2CCC1CC2` (centres undefined), for which the growth is 108%.

In the case of `O=C(/C=C/c1ccccc1)N[C@@H](CO)Cc1cnc[nH]1`, the growth was 102%.

As for `CNC(=O)Oc1cccc(OC)c1`, the growth was 106%.

With `CCN(CC)c1ccc2c(c1)OC(N)=C(C#N)C2c1cc(OC)c2c(c1)OCO2` (centres undefined), the growth was -9.24% (active).

With `O=S(OO)c1cc(Cl)c(O)c(Cl)c1` (centres undefined), the growth is 112%.

Consider `CCC(C)(C)[C@H](NC(=O)[C@H]1CCCCN1C)C(=O)N(C)[C@H](C[C@@H](OC(C)=O)c1nc(C(=O)N[C@@H](Cc2ccccc2)C[C@H](C)C(=O)O)cs1)C(C)C`, for which the growth is 7.54% (active).

`CC[C@H](C)[C@H](NC(=O)[C@H]1CCCCN1C)C(=O)N(C)[C@H](C[C@@H](OC(C)=O)c1cccc(C(=O)N[C@@H](Cc2ccccc2)C[C@H](C)C(=O)O)n1)C(C)C`: the growth is 31.2%.

For the molecule `CCN(CC)CCn1c(=O)n(C)c2ccccc21`, the growth was 100%.

As for `CCN(CCO)C(Cc1ccccc1)c1ccccc1` (centres undefined), the growth is 96%.

Consider `COc1ccc(-n2c(C)nc3cc(OC)c(OC)cc3c2=O)cc1OC`, for which the growth is 114%.

As to `Nc1c(Br)cc2c3c(cccc13)-c1ccccc1-2`, the growth is 3.54% (active).

For `NC(=O)c1cc([N+](=O)[O-])c(Cl)c([N+](=O)[O-])c1`, the growth was 19.8%.

With `O=C(CCCN1CCC2(CC1)C(=O)NCN2c1ccccc1)c1ccc(F)cc1`, the growth was 103% and 32.6%.

Take `CC1=C(CN(O)C(N)=O)C2=C(C)C3(CC3)[C@](C)(O)C(=O)C2=C1`: the growth was -65.6% (active).

Regarding `CC1COC(=O)C1` (centres undefined), the growth is 106%.

`CC1([N+](=O)[O-])COP(=O)(Nc2ccc(F)cc2)OC1` (centres undefined): the growth was 110%.

Take `O=[N+]([O-])c1ccc(N2CCOCC2)c2c1no[n+]2[O-]`: the growth was 2.62% (active).

`O=C(O)c1cccc(CCl)c1`: the growth is 105%.

For `COc1ccc(N(CC(=O)NCCC[Te]c2ccccc2)C(=O)CNC(=O)OC(C)(C)C)cc1`, the growth is 92.6%.

For `COc1ccc(/C=C(/C(=O)N2CCCC2)c2cc(OC)c(OC)c(OC)c2)cc1N`, the growth is -4.72% (active).

On to `Fc1c[c-]c(-c2ccccn2)c(F)c1.[CH3-].[Pt+2].c1ccc([PH+](c2ccccc2)c2ccccn2)cc1`, for which the growth is -21.7% (active).

In the case of `O=[As](O)(O)c1ccccc1[As](=O)(O)O`, the growth was 99.7%.

For the molecule `CCCCCCCCCCCCCCCCCC1OCC(COC(=O)O[C@@H](C(=O)O[C@H]2C[C@@]3(O)[C@@H](OC(=O)c4ccccc4)[C@@H]4[C@]5(OC(C)=O)CO[C@@H]5C[C@H](O)[C@@]4(C)C(=O)[C@H](OC(C)=O)C(=C2C)C3(C)C)[C@@H](NC(=O)c2ccccc2)c2ccccc2)O1` (some centres undefined), the growth was 3.29% (active).

For `CC1(C)N=C(N)N=C(N)N1c1ccc(CCC(=O)Nc2cccc(S(=O)(=O)F)c2)cc1`, the growth was 28%.

As to `CC(=O)Cc1ccc2c(c1)OCO2`, the growth was 103%.

Regarding `CN=C(NN)NN`, the growth is 112%.

For the molecule `CCCCCCCOC(C(=O)OCCN(CC)CC)(c1ccccc1)c1ccccc1`, the growth was 79.7%.

For `CCOC(=O)C(Cc1ccc(N(CCCl)CCCl)cc1)NC(=O)C(CC(C)C)NC(C)=O` (centres undefined), the growth was -45.6% (active).

As for `NC(N)=NC(N)=Nc1ccc(Cl)cc1`, the growth was 111%.
